# hgDAF12 agonist = H. glycines DAF-12 receptor agonists, primary screen, cell-based, luminescence, HEK293, GAL4 fusion, UAS-luciferase; AID 687014, 2013; HEK293 GAL4-hgDAF12 UAS-luciferase reporter, agonist luminescence; normalized to butyrate control; Nuclear hormone receptor DAF-12 (Heterodera glycines), GAL4 fusion; activation, % at 6.8 µM; 370,000 tested, 1.8% active;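 active = activation above a cutoff set at the mean of all screened compounds plus 3 SD, cut at about 10% in these data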;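 note: 0% = DMSO wells and 100% = sodium butyrate wells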
# ssDAF12 agonist = S. stercoralis DAF-12 nuclear receptor activators, primary screen, cell-based, luminescence, HEK293, GRIP1 co-expression, lit1-tk-luc; Nuclear hormone receptor DAF-12 (Strongyloides stercoralis); HEK293 ssDAF-12/GRIP1 lit1-tk-luc reporter; % of 3 µM dafachronic acid response; activation, % at 6.8 µM; 370,000 tested, 1% active;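 active = activation above the mean over all tested compounds plus 3 SD, cut at about 0.9% in these data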;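 note: 0% = DMSO-only wells and 100% = 3 µM delta7-dafachronic acid wells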
# hcDAF-12 act = H. contortus DAF-12 nuclear receptor activators, primary screen, cell-based, luminescence, HEK293, lit1-tk-luc reporter; HEK293 hcDAF-12 lit1-tk-luc reporter; 0% DMSO, 100% Δ7-dafachronic acid; AID 652067, 2013; activation, % at 6.8 µM; 370,000 tested, 1.4% active;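 active = activation above the mean of all tested compounds plus 3 SD, cut at about 5.5% in these data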;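 note: 100% = response to 3 µM Δ7-dafachronic acid high control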
# DAX1 inh-1 = DAX1 (NR0B1) inhibitors on StAR promoter, primary screen, cell-based, luminescence, SF-1 (NR5A1), full-length DAX-1; HEK293T StAR-luciferase reporter, SF-1/DAX-1 repression relief; inhibition, % at 6.8 µM; 370,000 tested, 1.1% active; AID 652010, 2013;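 active = inhibition above the mean over all tested compounds plus 3 SD, cut at about 3.6% in these data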;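 note: 0% = DAX-1 cells with DMSO and 100% = cells lacking DAX-1 with DMSO; higher inhibition means more luminescence from relief of DAX-1 repression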
# AHR act = AHR activators, primary screen, cell-based, luminescence, luciferase reporter, human | Aryl hydrocarbon receptor (Homo sapiens), P35869 | AHR-responsive luciferase reporter cells | activation, % at 5 µM | 320,000 tested, 2.5% active | AID 2796, 2010; in the data active = activation above about 47%;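 note: 0% = vehicle wells and 100% = reference agonist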
# DAX1 inh-2 = DAX1 (NR0B1) inhibitors, primary screen, cell-based, HEK293, Gal4-DAX1, luciferase luminescence. HEK293 Gal4-DAX1 luciferase reporter. inhibition, % at 6.75 µM. 340,000 tested, 0.99% active. AID 504766, 2011;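 active = inhibition above the mean over all tested compounds plus 3 SD, cut at about 4.2% in these data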;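 note: 0% = DAX1-transfected cells with DMSO and 100% = empty-vector control cells with DMSO; inhibition shows as a rise in luminescence from relieved DAX1 repression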
# Target sequence (P51843 207-470 limits assumed): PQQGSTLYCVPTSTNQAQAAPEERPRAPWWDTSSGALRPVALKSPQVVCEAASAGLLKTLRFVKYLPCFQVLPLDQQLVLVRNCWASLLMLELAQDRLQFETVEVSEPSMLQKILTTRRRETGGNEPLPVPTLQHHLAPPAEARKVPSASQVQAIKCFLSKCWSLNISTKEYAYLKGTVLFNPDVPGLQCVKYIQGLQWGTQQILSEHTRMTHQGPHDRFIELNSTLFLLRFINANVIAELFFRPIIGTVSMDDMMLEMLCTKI
# LXR ag = LXR agonists, Gal4 luciferase reporter, confirmation, counter-screen for hcDAF-12 agonist project, cell-based, luminescence, HEK293, H. contortus campaign. HEK293 Gal4-LXR tk-luc reporter, 24 h; normalized: DMSO 0%, positive control 100%. shares compounds with hcDAF-12 act. activation, % at 6.8 µM. 3,400 tested, under 10 active;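 active = mean percent activation of the reporter above a cutoff set as the average over tested compounds plus their standard deviation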
# hcDAF12 conf = H. contortus DAF-12 receptor agonists, confirmation, cell-based, luminescence, HEK293, lit1-tk-luc, triplicate; 3,400 tested, 61% active; HEK293 hcDAF-12 lit1-tk-luc reporter; % of Δ7-dafachronic acid response; activation, % at 6.8 µM; shares compounds with hcDAF-12 act;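 active = mean activation across triplicate tests above the threshold derived from the earlier primary screen, cut at about 5.5% in these data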;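 note: 0% = DMSO only wells and 100% = 3 µM Δ7-dafachronic acid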
# Active calls of the source: *; / = not tested or not shown. An excerpt weighted towards active compounds, which were near 5.7% of everything screened.
SMILES,hgDAF12 agonist,ssDAF12 agonist,hcDAF-12 act,DAX1 inh-1,AHR act,DAX1 inh-2,LXR ag,hcDAF12 conf
CC(=O)Nc1sc2c(c1-c1nc3ccccc3s1)CCCNC2,2,1,5,/,/,/,/,/
Oc1[nH]c2ccccc2c1N=Nc1ccccc1,10,1,13*,2,46,2,1,14*
COc1ccc(NC(=O)C(c2ccccn2)N(C(C)=O)c2ccc(C)cc2)cc1 (stereo not given),4,1.6*,10*,1,26,-1,0,4
CCOC(=O)C1=C(COC(=O)c2ccc(OC)c(OC)c2OC)NC(=O)NC1C (stereo not given),0,-1,0,0,0,-1,/,/
CC(C)(C)c1ccc(/C=C/C(=O)NC2=NCCS2)cc1,7,0,6.6*,4,13,-1,1,5.7*
COc1cc(/C=N/Nc2ccc(C(F)(F)F)cn2)ccc1O,4,0,3,0,6,-1,/,/
COc1cccc(-c2nc(N3CCN(C)CC3)c3ccccc3n2)c1O,8,0,7.8*,0,6,1,0,5
Cc1ccc2nc(-c3cc(-c4ccccc4)no3)cn2c1,12*,1,8.1*,2,-8,-3,1,4
O=C(O)c1ccc(N/N=C/c2cc(Br)cs2)cc1,6,1.0*,12*,1,0,-3,1,9.0*
CCCCOC(=O)c1nnc(-c2ccc(Cl)cc2)o1,2,-1,0,0,-2,0,/,/
Cc1ccc(C)c(NC(=O)NCc2ccccn2)c1,-1,-1,-1,1,22,0,/,/
Cc1ccccc1NC(=O)N1CCCC(c2nc(-c3ccc(F)cc3)no2)C1 (stereo not given),3,-2,-1,1,11,0,/,/
O=C(c1cccc(S(=O)(=O)N2CCOCC2)c1)N1CCN(C/C=C/c2ccccc2)CC1,-2,-1,-1,0,-1,0,/,/
CC(C)Cc1ccc(C(=O)NCCOc2ccccc2)o1,9,0,9.9*,3,2,0,1,7.4*
CS(=O)(=O)N1CCCC(C(=O)Nc2ccc3c(c2)OCCO3)C1 (stereo not given),-1,-1,1,1,0,0,/,/
O=S(=O)(CC1NCCc2ccccc21)NCCc1ccccc1 (stereo not given),0,-1,-1,0,/,/,/,/
Cc1ccc(O)c(N=CC2=C(O)c3ccccc3C2=O)c1,7,0,6.8*,3,78*,0,1,2
COc1ccccc1OCCOc1ccc(/C=C2/C(=N)N3OC(C)=CC3=NC2=O)cc1OC,5,-1,7.3*,-1,0,-1,-1,-3
Nn1cnc2scc(-c3ccc(Cl)cc3)c2c1=O,9,1.7*,6.9*,0,25,1,0,1
Cc1ccc(NC(=O)C2=C(O)CCn3c2nc2ccccc23)cc1,4,1.9*,8.9*,0,57*,1,0,5
O=C(CSc1ncc(-c2ccccc2)n1C1CCCC1)N1CCc2ccccc21,6,0,7.4*,0,16,0,0,3
Nc1cc2c(cc1N)-c1ccccc1C2,8,0,6.7*,3.8*,/,3,0,4
O=C(NC1CCCCCC1)c1ccc(N2CCCC2=O)cc1,11*,0,6.7*,2,-3,2,0,2
COc1ccc(NC(=O)c2ccc3ccccc3n2)cc1S(=O)(=O)N1CCCCC1,5,0,8.9*,2,26,1,0,4
CCOC(=O)c1c(NC(=O)COC)sc(C)c1C,-2,-1,-2,0,-1,0,/,/
SMILES,hgDAF12 agonist,ssDAF12 agonist,hcDAF-12 act,DAX1 inh-1,AHR act,DAX1 inh-2,LXR ag,hcDAF12 conf
COC(=O)Cc1ccc(NC(=S)Nc2ccccn2)cc1,9,-1,-1,-1,1,0,/,/
COc1ccc(CC(CC(=O)O)C(=O)Nc2ccc(Cl)c(Cl)c2)cc1 (stereo not given),0,-2,0,1,0,3,/,/
CC(=O)Nc1nc2ccccc2[nH]1,-1,0,-1,0,4,0,/,/
Cc1cccc(C(=O)N2CCNC(=O)C2CC(=O)Nc2cccc(Cl)c2)c1 (stereo not given),-2,-1,-3,0,-10,1,/,/
CC1(C)CSC(=NCc2ccccc2)N1C(=O)c1cccc([N+](=O)[O-])c1,0,-2,-1,0,-1,2,/,/
CCOC(=O)c1c(CSc2cccs2)n(C)c2cc(Br)c(O)c(CN(C)C)c12,-2,-2,-2,0,4,3,/,/
O=S1(=O)N[C@H](c2ccccc2)COc2cc(Br)ccc21,1,-1,-1,-1,/,/,/,/
Cc1cccc(C)c1NC(=O)CSc1nc(C2CC2)nc2ccccc12,0,-1,0,0,-1,-1,/,/
CC1=NN(c2ccccc2)C(=O)/C1=C/c1ccc[nH]1,9,1.1*,7.6*,1,85*,0,0,8.8*
CCc1ccc(-c2nc(-c3ccncc3)no2)cc1,11*,1,8.2*,3,-4,1,2,8.3*
O=C(NC1CCN(Cc2ccccc2)CC1)c1ccccc1OCc1ccccc1Cl,-1,-1,-1,1,-2,0,/,/
NS(=O)(=O)c1ccc(CCNC(=O)c2ccc3ccccc3n2)cc1,6,1,6.8*,1,19,0,0,8.5*
CC(C)Oc1ccc(C(=O)Nc2ccc3c(c2)n(C)c(=O)n3C)cc1,-1,-2,1,0,3,3,/,/
Cn1c(=O)c2c(nc(SCCN3CCOCC3)n2Cc2ccc(F)cc2)n(C)c1=O,10,1,7.8*,3,4,4.4*,1,7.5*
N=C1C(=O)OCC1c1ccccc1NC(=O)CN1CCOCC1 (stereo not given),0,-1,-2,-1,3,0,/,/
